The results in this text go back to publication PMC7862700, “An all-to-all approach to the identification of sequence-specific readers for epigenetic DNA modifications on cytosine”.

Holding throughout (experiment): DAPPL (digital affinity profiling via proximity ligation, sequencing); 10 mM Tris-HCl pH 7.5, 50 mM NaCl, 1 mM DTT, 4% glycerol, room temperature, 30 min; GST-TFs on glutathione beads, 16-mer random dsDNA library, 0.1% formaldehyde crosslink after washing; high values mean tight binding
What all share (conditions): protein: recombinant; tags: N-terminal GST; dsDNA, one strand shown

For one experiment, the target named is T1, FLI1 (Homo sapiens, UniProt Q01543 1-452).
T1 sequence: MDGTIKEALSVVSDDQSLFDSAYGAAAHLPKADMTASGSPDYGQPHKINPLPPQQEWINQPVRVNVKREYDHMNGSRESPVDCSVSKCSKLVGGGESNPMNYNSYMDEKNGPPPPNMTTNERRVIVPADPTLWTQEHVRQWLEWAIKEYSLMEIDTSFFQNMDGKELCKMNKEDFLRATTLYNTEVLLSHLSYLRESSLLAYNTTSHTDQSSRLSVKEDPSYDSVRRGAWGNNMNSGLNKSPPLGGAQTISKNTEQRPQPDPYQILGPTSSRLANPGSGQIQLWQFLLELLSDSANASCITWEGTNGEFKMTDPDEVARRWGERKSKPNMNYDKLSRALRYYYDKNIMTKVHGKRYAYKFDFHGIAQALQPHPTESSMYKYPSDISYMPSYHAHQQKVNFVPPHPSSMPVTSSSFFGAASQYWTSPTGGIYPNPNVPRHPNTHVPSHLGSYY
In a few lines:
(§1)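 Human transcription factors carrying a GST fusion were produced in yeast, bound to glutathione beads, tagged with DNA barcodes and pooled together with a tag-only sample. Each pool was held with 200 nmole of a random double-stranded 16-mer DNA library in Tris/NaCl/DTT/glycerol buffer for 30 min at room temperature, then washed, crosslinked in 0.1% formaldehyde, proximity-ligated with BsaI/T4 ligase (1 h, 37 °C), PCR-amplified and sequenced on an Illumina NextSeq500. Binding signal is the read frequency of each hexamer for a given factor divided by its frequency in the tag-only sample.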

The target in the next experiment is T2, ELK1 (Homo sapiens, UniProt P19419 1-428).
T2 sequence: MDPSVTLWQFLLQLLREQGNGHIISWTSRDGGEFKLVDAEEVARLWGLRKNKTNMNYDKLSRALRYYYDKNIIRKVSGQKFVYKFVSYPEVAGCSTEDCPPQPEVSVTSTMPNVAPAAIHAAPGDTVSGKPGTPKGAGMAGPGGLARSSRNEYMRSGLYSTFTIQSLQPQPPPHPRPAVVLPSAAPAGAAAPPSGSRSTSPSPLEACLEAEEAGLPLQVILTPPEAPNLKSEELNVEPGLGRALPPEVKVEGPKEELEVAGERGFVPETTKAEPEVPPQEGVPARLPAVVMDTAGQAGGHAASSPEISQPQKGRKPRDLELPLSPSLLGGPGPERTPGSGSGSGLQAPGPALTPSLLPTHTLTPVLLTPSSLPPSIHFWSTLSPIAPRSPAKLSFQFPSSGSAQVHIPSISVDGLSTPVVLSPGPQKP
In short, it runs like this: as §1

In another experiment the target is T3, GABPA (Homo sapiens, UniProt Q06546 1-454).
T3 sequence: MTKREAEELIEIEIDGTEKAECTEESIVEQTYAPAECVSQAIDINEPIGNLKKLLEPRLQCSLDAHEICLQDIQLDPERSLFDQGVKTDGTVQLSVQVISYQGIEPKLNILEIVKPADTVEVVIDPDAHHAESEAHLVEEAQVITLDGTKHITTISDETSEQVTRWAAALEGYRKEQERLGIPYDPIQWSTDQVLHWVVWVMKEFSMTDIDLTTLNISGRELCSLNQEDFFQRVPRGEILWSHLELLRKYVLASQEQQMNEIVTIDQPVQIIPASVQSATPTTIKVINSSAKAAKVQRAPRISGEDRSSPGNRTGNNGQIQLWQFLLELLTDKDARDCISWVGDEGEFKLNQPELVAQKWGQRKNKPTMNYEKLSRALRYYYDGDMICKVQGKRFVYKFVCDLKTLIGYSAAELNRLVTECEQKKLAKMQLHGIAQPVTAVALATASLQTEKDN
In a few lines: as §1

In a further experiment the target is T4, ERG (Homo sapiens, UniProt P11308 1-479).
T4 sequence: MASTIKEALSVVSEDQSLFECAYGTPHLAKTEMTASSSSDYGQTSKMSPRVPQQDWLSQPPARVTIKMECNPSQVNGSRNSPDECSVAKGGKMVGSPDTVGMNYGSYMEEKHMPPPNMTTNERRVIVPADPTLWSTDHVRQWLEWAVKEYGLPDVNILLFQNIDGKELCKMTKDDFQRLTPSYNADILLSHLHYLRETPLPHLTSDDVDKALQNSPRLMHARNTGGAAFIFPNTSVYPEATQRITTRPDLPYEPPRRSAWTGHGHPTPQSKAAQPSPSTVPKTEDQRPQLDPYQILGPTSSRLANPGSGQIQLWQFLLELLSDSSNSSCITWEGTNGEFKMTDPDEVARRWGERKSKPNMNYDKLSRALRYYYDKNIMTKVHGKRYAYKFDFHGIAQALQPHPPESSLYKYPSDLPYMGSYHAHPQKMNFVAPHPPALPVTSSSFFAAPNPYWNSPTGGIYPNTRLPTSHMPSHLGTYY
In short, it runs like this: as §1

The next experiment has as its target ELF1 (Homo sapiens, UniProt P32519 1-619). In a few lines:
as §1

The target in another experiment is T5, EHF (Homo sapiens, UniProt Q9NZC4 1-300).
T5 sequence: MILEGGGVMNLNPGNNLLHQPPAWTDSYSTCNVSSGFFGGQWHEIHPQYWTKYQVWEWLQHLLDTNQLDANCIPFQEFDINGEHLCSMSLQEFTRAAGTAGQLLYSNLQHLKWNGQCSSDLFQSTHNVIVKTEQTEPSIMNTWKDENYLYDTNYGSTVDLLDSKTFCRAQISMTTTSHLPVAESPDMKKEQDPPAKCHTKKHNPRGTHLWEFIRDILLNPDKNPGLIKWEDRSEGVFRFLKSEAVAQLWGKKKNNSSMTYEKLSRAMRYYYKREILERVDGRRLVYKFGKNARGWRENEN
In short, it runs like this:
as §1

A further experiment concerns the target SPI1 (Homo sapiens, UniProt P17947 1-270). In a few lines:
as §1

A further experiment deals with SPIB (Homo sapiens, UniProt Q01892 1-262). In a few lines: as §1
SPIB, sequence (Q01892 whole entry): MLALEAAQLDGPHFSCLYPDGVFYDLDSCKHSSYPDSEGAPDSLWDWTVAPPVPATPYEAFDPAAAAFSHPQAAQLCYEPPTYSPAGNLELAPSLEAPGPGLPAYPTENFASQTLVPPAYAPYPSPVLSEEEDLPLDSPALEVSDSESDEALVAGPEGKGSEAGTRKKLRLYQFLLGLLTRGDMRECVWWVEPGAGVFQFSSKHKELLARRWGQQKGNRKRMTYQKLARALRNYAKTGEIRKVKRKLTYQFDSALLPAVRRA
Another experiment deals with T6, ELK3 (Homo sapiens, UniProt P41970 1-407).
T6 sequence: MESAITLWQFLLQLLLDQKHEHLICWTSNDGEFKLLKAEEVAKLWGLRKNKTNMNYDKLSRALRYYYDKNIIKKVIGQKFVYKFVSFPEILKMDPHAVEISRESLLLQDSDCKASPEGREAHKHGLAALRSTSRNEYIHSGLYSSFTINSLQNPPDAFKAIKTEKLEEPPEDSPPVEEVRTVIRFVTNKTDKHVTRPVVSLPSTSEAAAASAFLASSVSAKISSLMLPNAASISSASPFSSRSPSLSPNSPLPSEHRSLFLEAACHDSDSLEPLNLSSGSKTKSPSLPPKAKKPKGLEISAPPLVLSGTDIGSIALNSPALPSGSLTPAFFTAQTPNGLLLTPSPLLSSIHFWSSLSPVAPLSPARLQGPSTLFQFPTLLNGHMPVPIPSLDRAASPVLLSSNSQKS
In short, it runs like this:
as §1

ELF1, sequence (P32519 whole entry): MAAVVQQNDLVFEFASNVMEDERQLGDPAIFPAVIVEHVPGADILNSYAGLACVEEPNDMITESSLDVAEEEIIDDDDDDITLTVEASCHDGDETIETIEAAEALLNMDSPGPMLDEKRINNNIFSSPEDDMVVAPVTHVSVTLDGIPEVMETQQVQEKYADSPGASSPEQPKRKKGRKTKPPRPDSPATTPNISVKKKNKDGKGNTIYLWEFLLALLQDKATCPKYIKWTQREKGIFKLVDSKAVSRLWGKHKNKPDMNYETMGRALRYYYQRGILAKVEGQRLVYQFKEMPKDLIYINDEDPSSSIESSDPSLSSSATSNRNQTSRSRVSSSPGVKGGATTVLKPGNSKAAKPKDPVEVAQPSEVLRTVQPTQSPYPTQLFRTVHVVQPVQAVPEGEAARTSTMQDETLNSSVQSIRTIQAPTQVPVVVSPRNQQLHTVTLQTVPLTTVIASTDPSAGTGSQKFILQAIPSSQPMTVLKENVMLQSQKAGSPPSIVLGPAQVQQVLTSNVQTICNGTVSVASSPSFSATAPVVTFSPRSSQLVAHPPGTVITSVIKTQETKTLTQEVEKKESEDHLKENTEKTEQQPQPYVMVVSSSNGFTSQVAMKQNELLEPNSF

Regarding TGATGC, the binding signal in the experiment with FLI1 was 1.49 fold enrichment (6-mer frequency, TF over GST control); in the experiment with ELK1, 1.63 fold enrichment (6-mer frequency, TF over GST control); with GABPA, 1.65 fold enrichment (6-mer frequency, TF over GST control); with ERG, 1.4 fold enrichment (6-mer frequency, TF over GST control); with ELF1, 1.64 fold enrichment (6-mer frequency, TF over GST control); with EHF, 1.58 fold enrichment (6-mer frequency, TF over GST control). The binding signal with SPI1 was 1.42 fold enrichment (6-mer frequency, TF over GST control); in the experiment with SPIB, 1.47 fold enrichment (6-mer frequency, TF over GST control); in the experiment with ELK3, 1.72 fold enrichment (6-mer frequency, TF over GST control).

Regarding TATCCT, the binding signal with FLI1 is 1.7 fold enrichment (6-mer frequency, TF over GST control); with ELK1, 1.79 fold enrichment (6-mer frequency, TF over GST control); in the experiment with GABPA, 1.71 fold enrichment (6-mer frequency, TF over GST control); with ERG, 1.9 fold enrichment (6-mer frequency, TF over GST control); with ELF1, 1.73 fold enrichment (6-mer frequency, TF over GST control); with EHF, 1.81 fold enrichment (6-mer frequency, TF over GST control). The binding signal with SPI1 was 1.74 fold enrichment (6-mer frequency, TF over GST control); with SPIB it was 1.8 fold enrichment (6-mer frequency, TF over GST control); in the experiment with ELK3 it was 1.76 fold enrichment (6-mer frequency, TF over GST control).

Turning to TTAAAG, the binding signal with FLI1 was 1.17 fold enrichment (6-mer frequency, TF over GST control); with ELK1 it was 1.11 fold enrichment (6-mer frequency, TF over GST control); in the experiment with GABPA, 1.26 fold enrichment (6-mer frequency, TF over GST control); with ERG, 1.1 fold enrichment (6-mer frequency, TF over GST control); with ELF1, 1.19 fold enrichment (6-mer frequency, TF over GST control); with EHF it was 1.18 fold enrichment (6-mer frequency, TF over GST control). The binding signal in the experiment with SPI1 is 1.12 fold enrichment (6-mer frequency, TF over GST control); with SPIB, 1.19 fold enrichment (6-mer frequency, TF over GST control); with ELK3, 1.09 fold enrichment (6-mer frequency, TF over GST control).

Consider ATTTTT, for which the binding signal in the experiment with FLI1 is 1.14 fold enrichment (6-mer frequency, TF over GST control); with ELK1 it was 1.14 fold enrichment (6-mer frequency, TF over GST control); in the experiment with GABPA, 1.13 fold enrichment (6-mer frequency, TF over GST control); with ERG, 1.1 fold enrichment (6-mer frequency, TF over GST control); with ELF1 it was 1.14 fold enrichment (6-mer frequency, TF over GST control); with EHF, 1.22 fold enrichment (6-mer frequency, TF over GST control). Besides, the binding signal with SPI1 is 1.18 fold enrichment (6-mer frequency, TF over GST control); with SPIB, 1.19 fold enrichment (6-mer frequency, TF over GST control); in the experiment with ELK3, 1.12 fold enrichment (6-mer frequency, TF over GST control).

In the case of TGTTAT, the binding signal in the experiment with FLI1 is 1.37 fold enrichment (6-mer frequency, TF over GST control); in the experiment with ELK1, 1.27 fold enrichment (6-mer frequency, TF over GST control); with GABPA, 1.36 fold enrichment (6-mer frequency, TF over GST control); with ERG, 1.41 fold enrichment (6-mer frequency, TF over GST control); in the experiment with ELF1, 1.29 fold enrichment (6-mer frequency, TF over GST control); with EHF it was 1.35 fold enrichment (6-mer frequency, TF over GST control). Besides, the binding signal with SPI1 was 1.38 fold enrichment (6-mer frequency, TF over GST control); with SPIB, 1.31 fold enrichment (6-mer frequency, TF over GST control); in the experiment with ELK3, 1.24 fold enrichment (6-mer frequency, TF over GST control).

Turning to CCCCCT, the binding signal is 1.22 fold enrichment (6-mer frequency, TF over GST control) with FLI1; 1.26 fold enrichment (6-mer frequency, TF over GST control) in the experiment with ELK1; 1.25 fold enrichment (6-mer frequency, TF over GST control) in the experiment with GABPA; 1.21 fold enrichment (6-mer frequency, TF over GST control) in the experiment with ERG; 1.33 fold enrichment (6-mer frequency, TF over GST control) with ELF1; 1.26 fold enrichment (6-mer frequency, TF over GST control) with EHF. In addition, the binding signal was 1.19 fold enrichment (6-mer frequency, TF over GST control) with SPI1; 1.24 fold enrichment (6-mer frequency, TF over GST control) with SPIB; 1.32 fold enrichment (6-mer frequency, TF over GST control) with ELK3.

In the case of TCCCTA, the binding signal was 1.35 fold enrichment (6-mer frequency, TF over GST control) with FLI1; 1.26 fold enrichment (6-mer frequency, TF over GST control) with ELK1; 1.26 fold enrichment (6-mer frequency, TF over GST control) with GABPA; 1.3 fold enrichment (6-mer frequency, TF over GST control) with ERG; 1.32 fold enrichment (6-mer frequency, TF over GST control) with ELF1; 1.27 fold enrichment (6-mer frequency, TF over GST control) with EHF. Further, the binding signal was 1.52 fold enrichment (6-mer frequency, TF over GST control) with SPI1; 1.32 fold enrichment (6-mer frequency, TF over GST control) with SPIB; 1.34 fold enrichment (6-mer frequency, TF over GST control) in the experiment with ELK3.
